Records with an inconclusive call do not appear. Entries that show only a call come without a potency. Activity calls are given as the source filed them. The call rests on the fitted dose curve.
The molecules below were run against Atrial natriuretic peptide receptor 1 (Homo sapiens) (UniProt P16066) (assay: Natriuretic polypeptide receptor (hNpr1) antagonism - Pilot screen (AID 1347049;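 further: agonist-evoked cGMP luminescence read 20 min after hNppA addition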; further: potency means the concentration at half of the fitted maximal effect)). Settings: hNpr1 cells, antagonist mode cGMP read-out; series mostly up to 57.5 µM.
Outline: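 cGMP-sensor HEK293/hNpr1 cells, 1500/well, plated overnight at 37C. 2% GloSensor reagent, 2 h RT. Compound (23 nL pin transfer) 30 min RT, baseline luminescence pre-read. 0.1 nM hNppA, 20 min RT, post-read.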

Sequence of Atrial natriuretic peptide receptor 1 (Homo sapiens) (P16066 whole entry, looked up): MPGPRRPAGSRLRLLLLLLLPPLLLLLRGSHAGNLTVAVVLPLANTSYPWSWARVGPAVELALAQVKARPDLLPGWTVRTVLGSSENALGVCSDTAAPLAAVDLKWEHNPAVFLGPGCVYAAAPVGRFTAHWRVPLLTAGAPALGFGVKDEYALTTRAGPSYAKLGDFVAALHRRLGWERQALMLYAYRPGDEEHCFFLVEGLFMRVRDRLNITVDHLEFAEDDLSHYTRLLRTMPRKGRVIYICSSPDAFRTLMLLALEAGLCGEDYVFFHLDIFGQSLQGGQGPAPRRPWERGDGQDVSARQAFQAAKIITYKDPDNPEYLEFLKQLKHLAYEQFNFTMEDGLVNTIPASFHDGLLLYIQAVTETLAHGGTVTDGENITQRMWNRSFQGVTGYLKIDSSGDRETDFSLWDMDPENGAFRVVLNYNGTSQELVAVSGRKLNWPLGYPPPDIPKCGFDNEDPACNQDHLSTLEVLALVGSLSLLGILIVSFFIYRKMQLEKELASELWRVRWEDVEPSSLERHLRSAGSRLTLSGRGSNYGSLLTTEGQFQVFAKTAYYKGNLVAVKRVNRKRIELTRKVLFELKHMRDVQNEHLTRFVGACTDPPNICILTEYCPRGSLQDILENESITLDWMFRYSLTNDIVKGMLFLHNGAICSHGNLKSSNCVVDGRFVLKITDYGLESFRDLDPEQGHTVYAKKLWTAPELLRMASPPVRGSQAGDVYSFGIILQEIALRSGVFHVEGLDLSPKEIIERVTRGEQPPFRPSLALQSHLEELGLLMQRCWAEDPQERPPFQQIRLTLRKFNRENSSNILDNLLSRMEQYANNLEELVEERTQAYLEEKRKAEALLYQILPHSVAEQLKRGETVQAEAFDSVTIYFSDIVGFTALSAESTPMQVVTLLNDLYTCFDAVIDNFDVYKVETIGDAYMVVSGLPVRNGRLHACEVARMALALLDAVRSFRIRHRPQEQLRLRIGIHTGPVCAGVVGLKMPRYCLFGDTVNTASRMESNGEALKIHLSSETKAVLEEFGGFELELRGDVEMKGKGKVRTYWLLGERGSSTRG

SMILES	Potency
N[C@@H](Cc1ccc(F)cc1)C(=O)O	inactive
O=C(O)c1ccccc1Nc1ccccc1	inactive
NCC(O)C1CCCCCCC1 (stereo not drawn)	inactive
O=C(O)c1cc2cc(F)ccc2[nH]1	inactive
CC(C)NC[C@H](O)COc1cccc2ccccc12	inactive
Cn1cc(C(=O)OCC2CCN(CCNS(C)(=O)=O)CC2)c2ccccc21	inactive
CCCCCC(O)CCCC(=O)O (stereo not drawn)	inactive
Cc1ccc2c(c1)C(N1CCN(C)CC1)=Nc1cccnc1N2	inactive
CNCCc1cnc(CCC(c2ccccc2)c2ccccc2)[nH]1	inactive
Cc1cccc(C(=O)NCN2CCN(c3ccccc3C#N)CC2)c1	inactive
CC(C)C[C@H](NC(=O)[C@H](O)[C@H](N)Cc1ccccc1)C(=O)O	inactive
O=C(O)Cc1ccc(O)c(O)c1	inactive
N[C@@H](CCCC(=O)O)C(=O)O	inactive
CCCCCCC(=O)OC1CC(C)(C)NC(C)(C)C1	inactive
COCc1nc2c([nH]1)c(=O)n(C)c(=O)n2CC(C)C	inactive
C=CCN1CCc2c(cc(O)c(O)c2Br)[C@@H](c2ccccc2)C1	inactive
CCCCCCCCCC(=O)NC(CN1CCOCC1)[C@H](O)c1ccccc1 (stereo partly drawn)	inactive
C[C@](Cc1ccc(O)c(O)c1)(NN)C(=O)O	inactive

SMILES	Potency
CC1=C(/C=C/C(C)=C/C=C/C(C)=C\C(=O)O)C(C)(C)CCC1	inactive
CCCCC[C@H](CC(=O)NO)C(=O)N[C@H](C(=O)N1CCC[C@H]1CO)C(C)C	inactive
NC(N)=N[C@@H](CCC(=O)O)C(=O)O	inactive
COc1ccccc1N1CCN(CCCCNC(=O)c2ccc3ccccc3c2)CC1	inactive
O=c1cc(-c2ccccc2)[nH]c2nc(Cl)ccc12	inactive
S=C(S)N1CCCC1	9.53 µM (active)
CC1CNCCN1S(=O)(=O)c1cccc2cnccc12 (stereo not drawn)	inactive
CCc1ccc2c(-c3cccc(Cl)c3)nc(=O)n(CC)c2n1	inactive
CCn1c(=O)[nH]c2cc(Cl)c(Cl)cc21	inactive
CC1C(=O)N(C)C(=O)c2nc[nH]c21 (stereo not drawn)	inactive
c1ccc2c(c1)CC(N1CCN(c3cccc4c3OCCO4)CC1)C2	inactive
CN1C2CCC1CC(OC(c1ccccc1)c1ccccc1)C2 (stereo not drawn)	inactive
CC(C)(C)c1ccc(/C=C/C(=O)Nc2ccc3c(c2)OCCO3)cc1	23.9 µM (active)
OC[C@H]1O[C@@H](n2cnc3cncnc32)[C@H](O)[C@@H]1O	inactive
C/C(=C\c1ccc(C(=O)O)cc1)c1ccc2c(c1)C(C)(C)CCC2(C)C	inactive
Clc1nccc2c1ccc1ccccc12	inactive
O=c1ccn([C@@H]2O[C@H](COP(=O)(O)OP(=O)(O)O)[C@@H](O)[C@H]2O)c(=O)[nH]1	inactive

The molecules below were run against Atrial natriuretic peptide receptor 2 (Homo sapiens) (UniProt P20594) (assay: Natriuretic polypeptide receptor (hNpr2) antagonism - Pilot subtype selectivity assay (AID 1347050)). Settings: NPR2-expressing cells, cGMP antagonist-mode read-out; series mostly up to 38.3 µM.
Outline: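 Luminescence from a genetically encoded cGMP luciferase biosensor in hNpr2-expressing HEK293 cells is read before and 20 min after adding 1 nM hNppC. Test compounds, in interplate 1:5 titrations, are added 30-50 min ahead of the agonist.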

Sequence of Atrial natriuretic peptide receptor 2 (Homo sapiens) (P20594 whole entry, looked up): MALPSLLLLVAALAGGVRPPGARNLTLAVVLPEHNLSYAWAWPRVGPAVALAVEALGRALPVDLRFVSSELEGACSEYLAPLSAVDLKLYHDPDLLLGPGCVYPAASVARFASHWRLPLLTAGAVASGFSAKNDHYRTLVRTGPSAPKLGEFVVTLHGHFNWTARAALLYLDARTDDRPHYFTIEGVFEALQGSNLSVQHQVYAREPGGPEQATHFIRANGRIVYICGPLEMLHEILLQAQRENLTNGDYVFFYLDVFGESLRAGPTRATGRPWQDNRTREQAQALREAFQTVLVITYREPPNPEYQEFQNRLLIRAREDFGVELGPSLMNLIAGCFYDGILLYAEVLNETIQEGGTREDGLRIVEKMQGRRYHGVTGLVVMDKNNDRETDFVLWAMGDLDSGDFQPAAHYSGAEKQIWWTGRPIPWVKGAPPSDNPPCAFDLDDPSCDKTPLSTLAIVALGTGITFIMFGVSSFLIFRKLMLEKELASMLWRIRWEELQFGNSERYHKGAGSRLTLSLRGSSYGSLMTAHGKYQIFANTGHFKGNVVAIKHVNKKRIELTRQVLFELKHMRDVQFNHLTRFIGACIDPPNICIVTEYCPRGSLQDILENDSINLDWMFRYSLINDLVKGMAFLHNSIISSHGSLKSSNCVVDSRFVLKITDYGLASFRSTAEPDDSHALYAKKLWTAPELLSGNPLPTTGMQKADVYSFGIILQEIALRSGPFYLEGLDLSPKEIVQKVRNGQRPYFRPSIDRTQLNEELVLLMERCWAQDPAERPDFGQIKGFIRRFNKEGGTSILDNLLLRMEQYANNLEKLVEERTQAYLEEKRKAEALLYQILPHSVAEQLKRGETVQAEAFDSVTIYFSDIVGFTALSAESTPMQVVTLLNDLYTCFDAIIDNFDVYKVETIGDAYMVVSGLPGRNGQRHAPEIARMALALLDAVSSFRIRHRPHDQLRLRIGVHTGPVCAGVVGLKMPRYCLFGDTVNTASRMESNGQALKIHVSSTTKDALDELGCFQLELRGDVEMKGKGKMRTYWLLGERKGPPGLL

SMILES	Potency
N[C@@H](Cc1ccc(F)cc1)C(=O)O	inactive
O=C(O)c1ccccc1Nc1ccccc1	inactive
NCC(O)C1CCCCCCC1 (stereo not drawn)	inactive
O=C(O)c1cc2cc(F)ccc2[nH]1	inactive
CC(C)NC[C@H](O)COc1cccc2ccccc12	inactive
Cn1cc(C(=O)OCC2CCN(CCNS(C)(=O)=O)CC2)c2ccccc21	inactive
CCCCCC(O)CCCC(=O)O (stereo not drawn)	inactive
Cc1cccc(C(=O)NCN2CCN(c3ccccc3C#N)CC2)c1	inactive
CC(C)C[C@H](NC(=O)[C@H](O)[C@H](N)Cc1ccccc1)C(=O)O	inactive
O=C(O)Cc1ccc(O)c(O)c1	inactive
N[C@@H](CCCC(=O)O)C(=O)O	inactive
CCCCCCC(=O)OC1CC(C)(C)NC(C)(C)C1	inactive
COCc1nc2c([nH]1)c(=O)n(C)c(=O)n2CC(C)C	inactive
C=CCN1CCc2c(cc(O)c(O)c2Br)[C@@H](c2ccccc2)C1	inactive
CCCCCCCCCC(=O)NC(CN1CCOCC1)[C@H](O)c1ccccc1 (stereo partly drawn)	inactive
C[C@](Cc1ccc(O)c(O)c1)(NN)C(=O)O	inactive
CC1=C(/C=C/C(C)=C/C=C/C(C)=C\C(=O)O)C(C)(C)CCC1	inactive

SMILES	Potency
CCCCC[C@H](CC(=O)NO)C(=O)N[C@H](C(=O)N1CCC[C@H]1CO)C(C)C	inactive
NC(N)=N[C@@H](CCC(=O)O)C(=O)O	inactive
COC(=O)C(N)Cc1ccc(Cl)cc1 (stereo not drawn)	inactive
COc1ccccc1N1CCN(CCCCNC(=O)c2ccc3ccccc3c2)CC1	inactive
Cn1c(=O)c2c(nc(/C=C/c3cccc(Cl)c3)n2C)n(C)c1=O	inactive
O=c1cc(-c2ccccc2)[nH]c2nc(Cl)ccc12	inactive
COc1cccc(OC)c1OCCNCC1CSc2ccccc2O1 (stereo not drawn)	inactive
CC1CNCCN1S(=O)(=O)c1cccc2cnccc12 (stereo not drawn)	inactive
CCc1ccc2c(-c3cccc(Cl)c3)nc(=O)n(CC)c2n1	inactive
CCn1c(=O)[nH]c2cc(Cl)c(Cl)cc21	inactive
CC1C(=O)N(C)C(=O)c2nc[nH]c21 (stereo not drawn)	inactive
c1ccc2c(c1)CC(N1CCN(c3cccc4c3OCCO4)CC1)C2	inactive
OC[C@H]1O[C@@H](n2cnc3cncnc32)[C@H](O)[C@@H]1O	inactive
C/C(=C\c1ccc(C(=O)O)cc1)c1ccc2c(c1)C(C)(C)CCC2(C)C	inactive
Clc1nccc2c1ccc1ccccc12	inactive
O=c1ccn([C@@H]2O[C@H](COP(=O)(O)OP(=O)(O)O)[C@@H](O)[C@H]2O)c(=O)[nH]1	inactive

Source: PubChem BioAssay (NCATS)
